High-throughput results (PubChem)
Sa ugtP lethal: growth inhibition of S. aureus ugtP deletion strain. S. aureus RN4220 ugtP deletion, OD600 growth, 16 h. growth inhibition, % (no concentration beside the values). actives 0.54% (n = 330,000); in the data active = growth inhibition above about 68%;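 also: plate controls were untreated wells for no effect and antibiotic for full effect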
PfHsp40 yeast: rescue of PfHsp40-mediated yeast toxicity; growth rescue, % at 12.5 µM; actives 0.68% (n = 340,000); S. cerevisiae expressing PfHsp40, growth rescue, ATP luminescence; AID 504582; in the data active = growth rescue above about 28%, passing the limit was not always enough;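 also: yeast W303a lacking pdr1 and pdr3 grown in galactose medium; growth measured after three days at 30 °C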
CCHF vOTU inh-1: CCHFV vOTU protease inhibition | Pep-AMC fluorescence | inhibition, % at 11.5 µM | actives 0.55% (n = 370,000) | AID 651958; also: 0% = vehicle wells with enzyme and 100% = no enzyme wells
Mtb hypoxia inh: Mtb hypoxia fluorescent reporter inhibition; M. tuberculosis hypoxia-regulated fluorescent reporter, fluorescence; fluorescence inhibition, % (no concentration beside the values); actives 0.1% (n = 300,000); in the data active = fluorescence inhibition mostly above about 23%, no sharp cut-off; inactive = mostly below about 17%
RN4220 kill: kills Staphylococcus aureus RN4220. S. aureus RN4220 growth, OD600, 16 h. actives 0.33% (n = 330,000). inhibition, % (concentration not given with the values). AID 1259311; in the data active = inhibition above about 85%;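 also: plate controls were untreated cells for no effect and reference antibiotic for full effect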
BH1578 lux ind: quorum light induction in luxS cqsA deficient V. cholerae. V. cholerae BH1578 lux reporter, luminescence, 6 h. activation, % at 18.7 µM. actives 0.16% (n = 350,000). AID 588436; in the data active = activation mostly above about 9.7%, no sharp cut-off
CCHF vOTU inh-2: CCHFV vOTU protease inhibition, confirmation | inhibition, % at 11.5 µM | actives 17% (n = 1,900) | Recombinant CCHFV vOTU, Pep-AMC fluorescence | shares compounds with CCHF vOTU inh-1 | AID 686976
The depositor's hits bear a star; i = inactive; u = inconclusive; x = no result given. This is a sample that favours compounds with a hit; in the whole collection about 1.7% have one here. Rule as the data show it, unless noted: active = inhibition above about 30%; inactive = the rest.

SMILES	Sa ugtP lethal	PfHsp40 yeast	CCHF vOTU inh-1	Mtb hypoxia inh	RN4220 kill	BH1578 lux ind	CCHF vOTU inh-2
COC(=O)C1=C(c2cccc(OC)c2OC)CC2CCC1N2C(=O)NCCCOC(C)C (stereo not given)	5	x	x	13	3	x	x
C=CCC[C@@H](Cc1ccc(F)cc1)C(=O)OC[C@H](C)NC(=O)[C@@H](CC=C)CC(=O)N(CCO)Cc1ccccc1	8	21	32*	1	-1	1	5
CC1CCC/C(=N\NC(=O)Nc2ccccc2)C1 (stereo not given)	x	0	34*	x	x	0	-20
CCC1=C(OC(=O)N(CC)CC)N2C(=O)OC(=NCC3CC3)[C@]2(Cc2ccccc2)C2C1=CCC1C(=O)NC(=O)C12 (stereo not given in full)	2	x	x	2	7	x	x
CN(CCCC1CCCC1)C(=O)c1cc(COc2ccc(F)c(F)c2)on1	-6	44*	38*	6	0	0	4
O=C(NC(Cc1c[nH]c2ccccc12)C(=O)NN=Cc1ccc(Cl)cc1)c1cccs1 (stereo not given)	-27	x	x	3	-10	x	x
CCN(CC)c1ccc(C=NNC(=O)Cc2cccs2)c(O)c1	-13	x	x	-6	6	x	x
COc1cc(NCCCC(C)N)c2ncccc2c1 (stereo not given)	-4	0	65*	20	-15	i	108*
COc1ccc(C2CC(=O)C=C(c3ccc4ccccc4c3)C2)cc1OC (stereo not given)	-21	x	x	5	8	x	x
CCc1nc2c(OCC3CCCCC3)cccn2c1N(C)C(=O)c1ccccc1F	x	x	31*	x	x	-3	-6
OC(c1ccc(Cl)c(Cl)c1)c1ncc(-c2ccccc2C(F)(F)F)[nH]1 (stereo not given)	x	x	34*	x	x	i	-10
CC(=O)[C@H]1[C@@H]2C(=O)N(c3cccc(Cl)c3)C(=O)[C@@H]2[C@H]2c3ccccc3C=CN21	-3	1	94*	x	-1	-3	82*
CC1=C(C(=O)OCc2ccccc2)N2C(=O)[C@@H](NC(=O)COc3ccccc3)[C@H]2SC1	8	0	8	0	11	-4	x
CCOc1ccc(CCN2C(=S)N([C@@H](Cc3ccccc3)CN3CCCC3CN3C(=S)NC[C@@H]3Cc3ccccc3)C[C@@H]2Cc2ccc(O)cc2)cc1 (stereo not given in full)	x	x	30*	x	x	x	-5
CCN1/C(=C\C=C(C(C)=O)C(C)=O)Sc2ccccc21	-1	1	37*	25	2	-1	25
CCCCCCn1c(=O)n2n(c1=O)[C@@H]1CN(S(=O)(=O)c3ccc(C)cc3)C[C@]1(O)[C@@H](OC(=O)NCc1ccc(OC)c(OC)c1)C2	x	x	43*	x	x	0	-9
COc1ccc(NC(=O)CN(C)C(=O)c2cccc(S(=O)(=O)N3CCN(Cc4ccccc4)CC3)c2)cc1	8	-2	x	6	0	i	x
COc1ccc(C(NC(=O)c2cccnc2)c2cc(Cl)c3cccnc3c2O)cc1OC (stereo not given)	-1	u	2	-5	22	x	x
CN(C)c1cc(Nc2ccc(O)cc2)c([N+](=O)[O-])c2nonc12	11	-1	-5	11	6	0	x
COC(=O)/C(=C/Nc1ccc(O)cc1)[N+](=O)[O-]	-4	1	93*	9	2	i	-7
CCCc1cc(-c2ccc(O)c(OCC)c2)c(C#N)c(N)n1	13	-2	39*	17	8	5	4
COc1ccc(NC(=O)Cn2nc(C(F)(F)F)c3c2CCCC3)c(OC)c1	-11	1	30*	7	9	-4	-21
COc1ccc(NS(=O)(=O)c2cccc(C(=O)NN=Cc3ccccc3OC)c2)cc1	6	x	x	-6	3	x	x
CCC(CO)Oc1cc(NCc2ccccc2)c2ncn(C(C)C)c2c1 (stereo not given)	-6	0	10	12	6	i	x
S=C(Nc1ccccc1)Nc1ccc(OCc2ccccc2)cc1	-4	0	6	x	3	i	x
SMILES	Sa ugtP lethal	PfHsp40 yeast	CCHF vOTU inh-1	Mtb hypoxia inh	RN4220 kill	BH1578 lux ind	CCHF vOTU inh-2
COc1cccc(C=NNC(=S)Nc2cccc(C(=O)O)c2)c1	-4	x	x	-5	3	x	x
CC(=O)N1c2ccccc2C2CCCCC21 (stereo not given)	0	x	x	8	5	x	x
COc1cc(C2C(C(=O)c3ccc(C)o3)=C(O)C(=O)N2Cc2ccccc2)ccc1O (stereo not given)	8	-1	18	6	4	0	x
CC1(C)OC2OC(C(=O)NN=Cc3ccccc3F)C3OC(C)(C)OC3C2O1 (stereo not given)	-3	x	x	6	6	x	x
CCOc1ccc(C(=O)NC2C(=O)N3C(C(=O)O)=C(COC(C)=O)CSC23)cc1OCC (stereo not given)	24	0	-4	-1	41	i	x
CC1CN(C(C)CO)C(=O)c2cccc(NC(=O)C3CC3)c2OC1CN(C)Cc1ccncc1 (stereo not given)	-3	x	x	14	2	x	x
CCOC(=O)C1C2COc3ccc(Cl)cc3C2N2C(=O)C(CO)NC(=O)[C@@]12C (stereo not given in full)	1	x	x	12	5	x	x
CCc1nc2c(OCCC3CCCCC3)cccn2c1N(C)C(=O)COc1ccccc1	x	x	36*	x	x	-1	5
CCC(=O)N1CCN(c2ccc(NC(=S)NC(=O)c3cc4ccccc4o3)cc2)CC1	72	0	34*	x	0	0	-9
O=C1C=C(c2ccc3c(c2)OCO3)CC(c2ccc(Cl)cc2)C1 (stereo not given)	-2	x	x	4	1	x	x
Cc1ccc2nc(N3C(=O)C(O)=C(C(=O)c4ccco4)C3c3cccs3)sc2c1 (stereo not given)	11	0	-6	1	-1	i	x
Cc1ccc2c(c1)c1c(n2CC(O)CN2CCCCCC2)CCCC1 (stereo not given)	-2	0	35*	8	-1	i	-1
COc1ccc(CC2CN3C(=NCC3C)N2CCNC(=O)c2ccc(C)c(Br)c2)cc1 (stereo not given)	2	x	x	5	-2	x	x
O=C(/C=C/c1cccc(Cl)c1)OCC(=O)c1ccc[nH]1	x	x	35*	x	x	0	3
COc1cccc(C(c2c(C)[nH]n(-c3ccccc3)c2=O)c2c(C)[nH]n(-c3ccccc3)c2=O)c1OC	0	-2	56*	6	-1	i	-8
O=C(COC(=O)c1ncc(Cl)c(Cl)c1Cl)NC1CCCCCC1	6	-1	41*	6	-1	i	8
COc1cc(CCCN2C(N)=NCC2Cc2ccccc2)cc(OC)c1OC (stereo not given)	-2	x	x	-5	1	x	x
Oc1cccc2ccc(/C=C/c3c(F)cccc3Cl)nc12	8	7	5	0	-8	-2	x
Cc1nc2scc(C)n2c(=O)c1S(=O)(=O)Nc1ccc(OC(F)(F)F)cc1	13	0	40*	1	3	-1	-4
OC(c1ccc(Cl)c(Cl)c1)c1ncc(-c2ccc(C(F)(F)F)cc2)[nH]1 (stereo not given)	x	x	35*	x	x	-1	-6
O=C(NN=Cc1ccc(O)cc1)c1ccccc1NS(=O)(=O)c1cccs1	-3	-1	18	x	3	0	x
CCC(C)C(C(=O)N1CCN(C(=O)OC(C)(C)C)CC1)n1cc(C(Cc2ccc(O)cc2)NC(=O)OC(C)(C)C)nn1 (stereo not given)	0	x	x	2	1	x	x
